Source: PubChem
In the library only some 2.7% were active in any assay of this set; here they are far more common.
HSP90 inh = HSP90 refolding inhibition in rabbit reticulocyte lysate; luciferase refolding luminescence, 3 h; inhibition, % at 5.6 µM; hit rate 0.91% among 290,000; AID 1789;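 active = inhibition above the screen-wide mean plus 3 SD, computed separately per campaign, cut at about 16% in these data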;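 also: 0% = DMSO wells and 100% = 60 µM geldanamycin wells; inhibitors lower the luminescence because luciferase stays unfolded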
SENP7 block = blocks the human protease SENP7. inhibition, % at 5 µM. hit rate 1.5% among 330,000. recombinant SENP7, Z-RLRGG-aminoluciferin luminescence, 40 min;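 active = inhibition above about 50% at the single test dose, limit read from the data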;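 also: plate controls were DMSO with enzyme for no effect and no enzyme buffer wells for full effect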
SENP8 block-1 = blocks the human protease SENP8; purified SENP8, Z-RLRGG-aminoluciferin cleavage, luminescence; inhibition, % at 10 µM; hit rate 1.2% among 330,000; AID 2540; in the data active = inhibition above about 50%
Target sequence (Q96LD8 whole entry, looked up): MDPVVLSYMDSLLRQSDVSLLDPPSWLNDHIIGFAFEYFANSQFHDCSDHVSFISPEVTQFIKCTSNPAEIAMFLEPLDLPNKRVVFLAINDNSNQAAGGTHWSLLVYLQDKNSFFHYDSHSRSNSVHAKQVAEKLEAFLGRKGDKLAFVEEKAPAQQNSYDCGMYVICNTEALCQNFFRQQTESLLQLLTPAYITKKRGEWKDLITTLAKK
SENP8 block-2 = blocks human SENP8 cleavage of Nedd8 substrate | Q96LD8 | recombinant SENP8, Nedd8 substrate fluorescence | inhibition, % at 20 µM | hit rate 0.64% among 360,000; in the data active = inhibition mostly above about 40%, no sharp cut-off; inactive = mostly below about 27%
SENP6 block = inhibitors of human SENP6 protease; Q9GZR1; Recombinant SENP6 catalytic domain, aminoluciferin luminescence; inhibition, % at 10 µM; hit rate 1.8% among 330,000;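 active = inhibition above about 50% at the single tested dose, limit read from the data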;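 also: plate controls were DMSO wells with enzyme for no effect and DMSO wells lacking enzyme for full effect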
SENP8 conf = SENP8 (human) inhibition, single concentration confirmation; shares compounds with SENP8 block-2; inhibition, % at 25 µM; purified SENP8, Nedd8-AMC/pro-Nedd8 cleavage fluorescence, 30 min; hit rate 15% among 1,400; AID 624319; in the data active = inhibition mostly above about 39%, no sharp cut-off; inactive = mostly below about 34%
* = called active by the depositor; nt = not tested or not shown.

SMILES | HSP90 inh | SENP7 block | SENP8 block-1 | SENP8 block-2 | SENP6 block | SENP8 conf
CC(C)C(=O)NS(=O)(=O)c1ccc(N)cc1 | 1.9 | 1.2 | -2.3 | 46.9* | 1.2 | 10.9
Clc1cccc(-c2nnc(-c3ccno3)o2)c1 | 3.1 | 5.0 | -6.5 | 21.4 | 6.3 | nt
N#CC(=Cc1ccc(O)cc1)C(N)=C(C#N)C#N | nt | 7.5 | 2.2 | 5.4 | -14.0 | nt
Cc1cc(N2CC(=O)N(CCc3ccccc3)C(=O)C2)n2ncnc2n1 | 4.2 | -0.8 | -2.2 | 24.0 | -6.7 | nt
CCNC(=O)NC(=O)C(C)Sc1nc2ccccc2n1CC(C)C (configuration not stated) | -0.8 | 1.5 | 1.9 | 42.2* | -0.8 | 13.3
COCc1[nH][nH]c(=O)c1C=Nc1ccc(Cl)cc1 | 3.3 | -0.7 | -4.6 | 48.2* | 0.5 | 17.0
Cc1c(C)c(C)c(C(=O)C2CCN(c3ccc([N+](=O)[O-])cn3)CC2)c(C)c1C | 1.9 | 0.2 | 6.3 | 44.0* | 5.4 | 16.0
O=C(NCc1ccccc1)c1ccccc1 | nt | nt | nt | 62.2* | nt | 18.4
CCc1ccc(CCC(=O)Nc2nccs2)o1 | 1.3 | 2.7 | 0.1 | 7.1 | 4.0 | nt
Cn1nc(C(F)(F)F)c2cc(C(=O)Nc3ccc(F)cc3)sc21 | 3.6 | -1.6 | 3.2 | 19.3 | -6.2 | nt
Cc1ccc([N+](=O)[O-])cc1-c1ccc2cccc(C)c2n1 | -4.8 | -0.3 | 5.5 | 10.9 | -3.6 | nt
c1ccc(/N=C2\N=C(Nc3ccccn3)c3ccccc32)nc1 | nt | 5.8 | 7.0 | 42.1* | 29.4 | 8.1
Cc1ccccc1C(=O)OCCN(C)Cc1ccccc1 | 1.9 | 1.2 | -2.6 | 12.3 | -13.3 | nt
COc1ccc(CCNCc2ccccc2N2CCCC2)cc1 | 4.4 | 1.9 | 6.6 | 9.3 | 7.9 | nt
C=CCN1C=CC(=CC=C(C#N)C#N)C=C1 | 1.6 | 0.7 | -2.8 | 55.7* | -3.9 | 9.8
COc1ccc(C(=O)N2C=Cc3ccccc3C2C#N)cc1 (configuration not stated) | nt | nt | nt | 50.4* | nt | 74.2*
CCN(CC(=O)NC(C)(C)C)Cc1nc2c(Br)cc(Br)cc2c(=O)[nH]1 | -4.6 | -3.6 | -9.6 | 41.4* | 2.4 | 25.0
Cc1ccc(C(=O)N/N=C/c2cc(Br)ccc2O)cn1 | -4.9 | 1.1 | -15.8 | 2.9 | 7.7 | nt
Cc1ccc(NC(=O)c2ccc(CN3CCc4ccccc4C3)cc2)cc1 | -1.2 | 11.8 | 6.5 | 70.8* | 21.5 | 29.5
O=[N+]([O-])c1ccc(N=NN(CCO)CCO)cc1 | 0.1 | -1.3 | 8.8 | 17.3 | -23.0 | nt
CCS(=O)(=O)c1ccc2oc(Nc3cc(Cl)ccc3OC)nc2c1 | -0.1 | 25.7 | -24.4 | 5.2 | -10.1 | nt
CCC(C)N(C)C1CCN(C(=S)Nc2cccc(SC)c2)CC1 (configuration not stated) | 2.6 | 8.5 | 4.9 | 43.3* | -29.5 | 29.4
COC(=O)c1c(NC(=O)c2ccccc2C(=O)O)sc2c1CCCC2 | nt | nt | nt | -42.2 | nt | nt
O=C1NC(c2ccccc2)=C(c2ccc3ccccc3n2)C(c2ccncc2)N1 (configuration not stated) | 2.0 | 5.3 | -1.2 | -82.3 | 3.8 | nt
CCC(CO)Oc1cc(NCc2cccc(C)c2)c2ncn(C(C)C)c2c1 (configuration not stated) | nt | 10.1 | 2.6 | 41.7* | -4.6 | 54.5*
SMILES | HSP90 inh | SENP7 block | SENP8 block-1 | SENP8 block-2 | SENP6 block | SENP8 conf
Cc1ccc(C(=O)Nc2c(-c3ccc(Cl)cc3)[nH][nH]c2=O)cc1 | nt | nt | nt | 46.7* | nt | 30.4
CC(C)(C)Nc1nc2cc([N+](=O)[O-])ccc2o1 | 0.2 | -1.6 | -2.0 | 16.4 | 6.0 | nt
COCCN(Cc1cc2cc3c(cc2nc1Cl)OCO3)C(C)=O | 2.1 | -2.3 | -9.9 | -10.5 | -28.8 | nt
Cc1nn(C(C)(C)C)c(NC(=O)c2ccccc2)c1C#N | 2.2 | -8.8 | -4.9 | 12.7 | -27.6 | nt
O=c1[nH]c(CN2CCCCC2)ccc1O | nt | nt | nt | 68.5* | nt | 38.0*
CC(=O)c1cccc(NC(=O)C2CCCN2S(=O)(=O)c2cccs2)c1 (configuration not stated) | nt | nt | nt | 41.0* | nt | 17.2
CC1(OC(=O)c2ccc(Cl)nc2)C(=O)C=C2C=C3CCCN3C=C2C1=O (configuration not stated) | nt | 6.6 | 6.8 | 64.8* | 13.7 | 44.0*
